Measured values as given in PubChem BioAssay (NCI).
The panel holds about 83,000 compounds, 20% with a hit somewhere; the sample as a whole holds those more often.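 Step 1: grow cells in 96-well plates. Step 2: add test compound at a single concentration. Step 3: incubate 48 h. Step 4: record percent growth.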 A number with no mark means an inactive call. Calls of active or inactive are those of the source. How the source made its calls: active means growth percent below 10; inactive means the rest.

What was measured:
Test in all cases: NCI-60 one-dose screen, 48 h (100 = growth as untreated, 0 = no growth, -100 = all killed)
Details in all cases: 10 µM
DU-145 prostate = test system: DU-145 prostate
MALME-3M melanoma = test system: MALME-3M melanoma
MDA-MB-231 breast = test system: MDA-MB-231 breast
RXF 393 renal = test system: RXF 393 renal
SF-268 CNS = test system: SF-268 CNS
SF-295 CNS = test system: SF-295 CNS
SF-539 CNS = test system: SF-539 CNS
UACC-257 melanoma = test system: UACC-257 melanoma
HT29 colon = test system: HT29 colon
SNB-75 CNS = test system: SNB-75 CNS
SNB-19 CNS = test system: SNB-19 CNS
U251 CNS = test system: U251 CNS
PC-3 prostate = test system: PC-3 prostate
SK-MEL-5 melanoma = test system: SK-MEL-5 melanoma
UACC-62 melanoma = test system: UACC-62 melanoma
LOX IMVI melanoma = test system: LOX IMVI melanoma
SK-MEL-28 melanoma = test system: SK-MEL-28 melanoma
K-562 leukemia = test system: K-562 leukemia
M14 melanoma = test system: M14 melanoma
HCT-15 colon = test system: HCT-15 colon

Row | Compound | growth (DU-145 prostate) [%] | growth (MALME-3M melanoma) [%] | growth (MDA-MB-231 breast) | growth (RXF 393 renal) | growth (SF-268 CNS) [%] | growth (SF-295 CNS) | growth (SF-539 CNS) | growth (UACC-257 melanoma) [%] | growth (HT29 colon) | growth (SNB-75 CNS) | growth (SNB-19 CNS) | growth (U251 CNS) | growth (PC-3 prostate) [%] | growth (SK-MEL-5 melanoma) | growth (UACC-62 melanoma) | growth (LOX IMVI melanoma) | growth (SK-MEL-28 melanoma) [%] | growth (K-562 leukemia) | growth (M14 melanoma) | growth (HCT-15 colon)
1 | CNC(=O)c1c(I)c(NC(C)=O)c(I)c(C(=O)O)c1I | 113 | 112 | 95.5% | 115% | 108 | 119% | 109% | 114 | 103% | 87.3% | 96.2% | 102% | 93 | 108% | 98.5% | 94.5% | 114 | – | – | –
2 | COc1ccc(C(=O)COc2cccc(/C=C3\Cc4ccccc4C3=O)c2)cc1 | – | – | 66.5% | – | 77.2 | 87.1% | 75.9% | 83.5 | 82.1% | 46.8% | 90.8% | 82.6% | 82 | 67.3% | 61.3% | 90.3% | 103 | 80.5% | 81.2% | 85.6%
3 | C=C(NC(=O)C(=C)NC(=O)c1csc(C2=NC3c4csc(n4)C4NC(=O)c5csc(n5)C(C(C)(O)C(C)O)NC(=O)C5CSC(=N5)C(=CC)NC(=O)C(C(C)O)NC(=O)c5csc(n5)C3(CC2)NC(=O)C(C)NC(=O)C(=C)NC(=O)C(C)NC(=O)C(C(C)CC)NC2C=Cc3c(C(C)O)cc(nc3C2O)C(=O)OC4C)n1)C(N)=O (centres undefined) | 65.5 | 26.9 | 9.76% (active) | -41.3% (active) | 27.1 | – | 1.63% (active) | 26.4 | 3.8% (active) | 66.7% | 66.6% | 8.08% (active) | – | -5.61% (active) | -17% (active) | -7.87% (active) | – | – | 2.27% (active) | –
4 | Cc1cc(Cl)ccc1Nc1nc(C(F)(F)F)ccc1C(=O)N/N=C/c1cccc(O)c1 | – | – | 39.7% | – | 39.3 | 6.71% (active) | 23.5% | 44.1 | 23.7% | 28.9% | 63.5% | 30.5% | – | -52.1% (active) | 38.7% | 35.9% | 52.4 | 20.7% | 43.9% | 23%
5 | Cc1cn(-c2cc(F)cc(NC(=O)c3ccc(C)c(Nc4nccc(-c5cccnc5)n4)c3)c2)cn1 | 65.4 | – | 6.14% (active) | -1.37% (active) | 67.3 | – | -39.8% (active) | 23.1 | 2.89% (active) | -20.8% (active) | 6.01% (active) | – | 68.6 | 87.8% | 40.9% | 17% | 28.2 | – | 60.2% | 74.9%
6 | COc1ccccc1/C=N\N/C(N)=N\N=C\c1ccccc1OC | – | – | 21.7% | – | 41.4 | 5.03% (active) | -35.5% (active) | 46.3 | -1.01% (active) | 21.5% | 35.3% | 5.71% (active) | 29.3 | -30% (active) | 19.7% | 5.74% (active) | 56.9 | 2.34% (active) | – | 1.27% (active)
7 | Cc1cc(=O)n2nnc3cc(Cl)c(Cl)cc3n12 | 105 | – | 107% | 91.9% | 101 | 111% | 108% | 102 | 106% | 95.6% | 110% | 94.8% | 94.4 | 110% | 106% | 87.3% | 105 | – | 96.9% | 103%
8 | CCOC(=O)/C(=C(\C)N)C1CC(=O)NC1=O (centres undefined) | – | 111 | 112% | 102% | 108 | 101% | 105% | 101 | 105% | 95.1% | 101% | – | 92.1 | 97.9% | 103% | 95.7% | 98 | 83.6% | 97.2% | 103%
9 | O=C(N/N=C/c1ccc([N+](=O)[O-])cc1)c1ccccc1Nc1cccc(C(F)(F)F)c1 | – | – | 80.5% | – | 98.4 | 105% | 60.7% | 95.5 | 69.8% | 87.1% | 105% | 89.2% | 91 | 83.1% | 90.8% | 98.1% | 91.7 | 107% | – | 98.6%
